Our source for the outcome and AC50 values is PubChem BioAssay (EPA / NIEHS).

Several values for one entry are separate records, joined by “and”; a condition that tells them apart may be missing. Equal values may be shown once. Some compounds were tested as several samples or in several runs, with calls that do not always agree. Activity calls are given as the source filed them. How the source made its calls: active means hit-call score of the fitted dose curve at least 0.9, where 1 is the maximum; inactive means score below 0.9.

Read-out in this assay: Matrix Metallopeptidase 9 (MMP9), MMP9 (gene 4318)
Nature of the assay: BSK_KF3CT_MMP9: BioMAP Diversity Plus: KF3CT Assay for Matrix Metallopeptidase 9 (MMP9) Biomarker Activity (AID 2283074). Particulars: primary human keratinocytes with fibroblasts; actives raise or lower the signal. The method, then: BSK_KF3CT is a cell-based, multiplexed-readout assay that uses keratinocytes and foreskin fibroblasts, a human skin primary cell co-culture, with measurements taken at 24 hours after chemical dosing in a 96-well plate.BSK_KF3CT_MMP9 is an assay component measured in the BSK_KF3CT assay. It measures MMP-9 antibody related to regulation of gene expression using ELISA technology.Data from the assay component BSK_KF3CT_MMP9 was analyzed into 1 assay endpoint. This assay endpoint, BSK_KF3CT_MMP9, was analyzed with bidirectional fitting relative to DMSO as the negative control and baseline of activity. Using a type of binding reporter, gain or loss-of-signal activity can be used to understand changes in the signaling as they relate to the gene MMP9. Furthermore, this assay endpoint can be referred to as a primary readout, because this assay has produced multiple assay endpoints where this one serves a signaling function. To generalize the intended target to other relatable targets, this assay endpoint is annotated to the protease intended target family, where the subfamily is matrix metalloproteinase.
The levels of cell surface (or secreted, indicated by the prefix "s") biomarker endpoints were measured by ELISA. Overt cytotoxicity to cells in confluent adherent cultures (all systems other than the BT system) was assessed by measuring total protein levels using sulforhodamine B (SRB) staining in parallel cultures at the time of biomarker measurements, indicated as SRB endpoints. For proliferation assays for adherent cell types, individual cell types are cultured at sub-confluence and relative cell numbers quantified by SRB staining at time points optimized for each system (48 h: 3C and CASM3C systems; 72 h: BT and HDF3CGF systems; 96 h: SAg system). SRB was performed by staining cells with 0.1% SRB after fixation with 10% TCA and reading wells at 560 nm.Viability and proliferation of PBMC (T cells) was quantified by Alamar Blue reduction for the SAg and BT systems. For PBMC viability (referred to as PBMC Cytotoxicity within the assay endpoint names), cells were plated (75,000/well in a 96-well plate) and then chemical samples added for 1 h before addition of activators, SEB and TSST-1 (20 ng/mL final concentration each). Cells were incubated for 90 h. Then, Alamar Blue (20 uL/well) (Invitrogen, Cat DAL1100) was added for 6 h, and the plates were read with a fluorescence microplate reader at 546/580 nm (excitation/emission). For PBMC proliferation, cells were plated and activated as above but incubated for only 16 h prior to addition of Alamar Blue. Plates were read after 6 h.
`N#CCCCCC#N`: the result was inactive. As for `CCCC[N+](CCCC)(CCCC)CCCC`, the outcome was inactive. Still for that read-out and setting: then `CCc1cc(C)cc(CC)c1-c1c(OC(=O)C(C)(C)C)n2n(c1=O)CCOCC2`, with “inactive”; and `CCCOC(=O)c1ccccc1C(=O)OCCC`, with “inactive”.

On to `Oc1cc(Cl)ccc1Cl`, for which the outcome was inactive.

`O=[N+]([O-])c1ccc(Cl)cc1`: the outcome was inactive. One may read the AC50 as the concentration giving half of the maximal activity seen. In the case of `O=C1C=CC(=O)C=C1`, the AC50 is 20 µM (active) and 11.6 µM (active). The same measure, in the same setting: then `c1ccc(Nc2ccc3ccccc3c2)cc1`, with 28.3 µM (active). For the compound `CC(=O)/C=C/c1ccccc1`, the outcome was inactive. Regarding `O=C(O)CCCc1ccc(N(CCCl)CCCl)cc1`, the AC50 was 20 µM (active) and the outcome was inactive.

Turning to `CC(C)(C)C(O)C(Oc1ccc(-c2ccccc2)cc1)n1cncn1` (centres undefined), the AC50 is 28 µM (active). On to `CC(C)(C)C(=O)CCl`, for which the result was inactive. Regarding `CC(C)COP(=O)(OCC(C)C)OCC(C)C`, the outcome was inactive. As for `COCC(=O)N(c1c(C)cccc1C)N1CCOC1=O`, the result was inactive. Turning to `O=[N+]([O-])C=Cc1ccccc1`, the AC50 was 3.08 µM (active). The same measure, in the same setting: then `CCC(C)c1cc([N+](=O)[O-])cc([N+](=O)[O-])c1OC(=O)C=C(C)C` (centres undefined), with 14.8 µM (active). Turning to `O=[N+]([O-])O`, the outcome was inactive.

In the case of `CC(C)CCCCCCCOC(=O)c1ccccc1C(=O)OCCCCCCCC(C)C`, the outcome was inactive. Still for that read-out and setting: then `CC1(C)[C@H](C(=O)O[C@H](C#N)c2cccc(Oc3ccccc3)c2)[C@@H]1C=C(Br)Br`, with “inactive”.

In the case of `O=P1(NCCCl)OCCCN1CCCl` (centres undefined), the result was inactive. The same measure, in the same setting: then `Clc1ccc(-c2ccccc2)cc1`, with “inactive”; and `O=c1c2ccccc2c(=O)c2c1cc(Cl)c1[nH]c3c([nH]c12)c(Cl)cc1c(=O)c2ccccc2c(=O)c13`, with “inactive”. `Oc1ccc(C2(c3ccc(O)cc3)c3ccccc3-c3ccccc32)cc1`: the AC50 was 5.39 µM (active) and 5.41 µM (active). For `COC(C)(C)CCC[C@H](C)C/C=C/C(C)=C/C(=O)OC(C)C`, the AC50 is 29 µM (active).

For the compound `[Cd+2].[Cl-].[Cl-]`, the AC50 is 16.2 µM (active) and 20.5 µM (active). Turning to `COc1ccc(CO)cc1`, the result was inactive. On to `O=C1C(Cl)=C(Cl)C(=O)C(Cl)=C1Cl`, for which the AC50 was 13.5 µM (active).

For the compound `CNC(=O)Oc1cc(C)c(SC)c(C)c1`, the outcome was inactive. On to `O=c1[nH]c(Cl)c(Cl)cc1Cl`, for which the result was inactive.

In the case of `CC(C)CCCCCCCOP(=O)(Oc1ccccc1)Oc1ccccc1`, the AC50 is 11.2 µM (active). Turning to `C=CC(=O)OCC(CC)CCCC` (centres undefined), the outcome was inactive. Still for that read-out and setting: then `CCCCCCCCCCCC#N`, with “inactive”. For the compound `O=C(CCl)c1ccccc1`, the AC50 was 18 µM (active). As to `Nc1ccc(-c2ccc(N)c(N)c2)cc1N`, the AC50 is 16.1 µM (active).

For `O=S(=O)(c1ccccc1)c1ccccc1`, the outcome was inactive. Regarding `Cc1ccc(OP(=O)(Oc2ccc(C)cc2)Oc2ccc(C)cc2)cc1` (tested in a mixture with another compound), the AC50 was 13.6 µM (active). As to `CC(C)(c1cc(Cl)c(O)c(Cl)c1)c1cc(Cl)c(O)c(Cl)c1`, the AC50 is 8.32 µM (active).

With `C=CCN(CC=C)C(=O)C(Cl)Cl`, the result was inactive.
